Reference: PubChem BioAssay (EPA / NIEHS)
Records with an inconclusive call do not appear. Active and inactive are the calls of the source. Rule for the calls: active = hit-call score of the fitted dose curve at least 0.9, where 1 is the maximum; inconclusive = response in the unintended direction; inactive = score below 0.9.

Experiments:
[1] = target: rat Gamma-Aminobutyric Acid Type B Receptor (GABBR), Gabbr1 (gene 81657) (UniProt Q9Z0U4); assay: NVS_GPCR_rGABBR: NovaScreen (NVS) G Protein-Coupled Receptor Assay for rat Gamma-Aminobutyric Acid Type B Receptor (GABBR) (AID 2283301)
Method in brief: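 Radioligand displacement on rat cortical membranes, 1 h, filter-based scintillation counting. Primary screen at 25 uM in duplicate; compounds passing threshold re-tested in concentration-response up to 50 uM; loss of binding fitted against DMSO.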

[2] = target: rat Somatostatin Receptor (SST), Sstr1 (gene 25033) (UniProt P28646); assay: NVS_GPCR_rSST: NovaScreen (NVS) G Protein-Coupled Receptor Assay for rat Somatostatin Receptor (SST) (AID 2283314)
Chain of rat Somatostatin Receptor (SST), Sstr1 (gene 25033) (P28646 whole entry, looked up): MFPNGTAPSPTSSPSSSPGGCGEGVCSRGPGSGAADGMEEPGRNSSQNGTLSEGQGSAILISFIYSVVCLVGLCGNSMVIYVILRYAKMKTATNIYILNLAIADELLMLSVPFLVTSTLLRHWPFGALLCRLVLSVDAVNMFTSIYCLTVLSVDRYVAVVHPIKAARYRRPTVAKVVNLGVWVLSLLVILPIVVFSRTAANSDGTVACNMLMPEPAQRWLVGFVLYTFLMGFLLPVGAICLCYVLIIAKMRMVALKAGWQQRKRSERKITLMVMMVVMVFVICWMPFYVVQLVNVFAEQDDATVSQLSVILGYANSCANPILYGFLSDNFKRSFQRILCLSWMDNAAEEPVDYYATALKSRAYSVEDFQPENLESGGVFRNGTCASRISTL
Method in brief: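 Rat forebrain membranes; radioligand displacement read by filter-based scintillation counting 1 h after dosing. Primary screen in duplicate at 25 uM. Actives (e.g., 30% inhibition) were rerun as concentration-response to 50 uM max and fitted against DMSO.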

[3] = target: Voltage-dependent N-type calcium channel subunit alpha-1B (Rattus norvegicus) (UniProt Q02294); assay: NVS_IC_rCaChN: NovaScreen (NVS) Ion Channel Assay for rat Calcium Channel, Type N (CaChN) (AID 2283317)
[4] = target: rat Vasopressin 1 Receptor (V1), Avpr1a (gene 25107) (UniProt P30560); assay: NVS_GPCR_rV1: NovaScreen (NVS) G Protein-Coupled Receptor Assay for rat Vasopressin 1 Receptor (V1) (AID 2283316)
Method in brief: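 Radioligand binding on rat liver membranes, 1.5 h incubation, filter-based scintillation counting. Single 25 uM screen in duplicate; chemicals meeting threshold (e.g. 30% inhibition) run in concentration-response up to 50 uM.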

[5] = tested on: rat Adrenergic, Alpha 1B Receptor (Adra1B), gene 24173; assay: NVS_GPCR_rAdra1B: NovaScreen (NVS) G Protein-Coupled Receptor Assay for rat Adrenergic, Alpha 1B Receptor (Adra1B) (AID 2283297)
Method in brief: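 Rat liver membranes, radioligand displacement with filter-based scintillation detection, 1 h incubation. Primary screen in duplicate at 25 uM; actives retested in concentration series; activity relative to DMSO.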

[6] = target: rat Adrenergic Receptor, Beta (Adrb), Non-selective Binding, Adrb1 (gene 24925) (UniProt P18090); assay: NVS_GPCR_rAdrb_NonSelective: NovaScreen (NVS) G Protein-Coupled Receptor Assay for rat Adrenergic Receptor, Beta (Adrb), Non-selective Binding (AID 2283298)
Chain of rat Adrenergic Receptor, Beta (Adrb), Non-selective Binding, Adrb1 (gene 24925) (P18090 whole entry, looked up): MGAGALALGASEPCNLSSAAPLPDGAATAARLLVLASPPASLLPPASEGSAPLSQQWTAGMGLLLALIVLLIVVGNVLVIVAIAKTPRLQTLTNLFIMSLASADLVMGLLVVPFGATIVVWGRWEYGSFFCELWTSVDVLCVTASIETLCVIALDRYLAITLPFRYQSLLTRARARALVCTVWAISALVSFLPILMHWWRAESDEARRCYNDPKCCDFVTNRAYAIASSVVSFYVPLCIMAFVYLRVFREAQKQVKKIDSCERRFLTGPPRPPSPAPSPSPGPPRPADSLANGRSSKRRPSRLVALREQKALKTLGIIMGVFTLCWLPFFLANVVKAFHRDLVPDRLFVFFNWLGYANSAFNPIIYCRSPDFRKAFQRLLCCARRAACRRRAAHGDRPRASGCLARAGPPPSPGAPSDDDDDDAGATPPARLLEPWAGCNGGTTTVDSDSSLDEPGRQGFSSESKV
Method in brief: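 Non-selective beta-adrenergic radioligand binding in rat cortical membranes, 1 h incubation, filter-based scintillation read-out. Primary screen 25 uM in duplicate; hits retested in concentration-response up to 50 uM, DMSO baseline.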

[7] = target: rat Adrenergic Receptor, Alpha 2 (Adra2), Non-selective Binding, Adra2a (gene 25083) (UniProt P22909); assay: NVS_GPCR_rAdra2_NonSelective: NovaScreen (NVS) G Protein-Coupled Receptor Assay for rat Adrenergic Receptor, Alpha 2 (Adra2), Non-selective Binding (AID 2283299)
Chain of rat Adrenergic Receptor, Alpha 2 (Adra2), Non-selective Binding, Adra2a (gene 25083) (P22909 whole entry, looked up): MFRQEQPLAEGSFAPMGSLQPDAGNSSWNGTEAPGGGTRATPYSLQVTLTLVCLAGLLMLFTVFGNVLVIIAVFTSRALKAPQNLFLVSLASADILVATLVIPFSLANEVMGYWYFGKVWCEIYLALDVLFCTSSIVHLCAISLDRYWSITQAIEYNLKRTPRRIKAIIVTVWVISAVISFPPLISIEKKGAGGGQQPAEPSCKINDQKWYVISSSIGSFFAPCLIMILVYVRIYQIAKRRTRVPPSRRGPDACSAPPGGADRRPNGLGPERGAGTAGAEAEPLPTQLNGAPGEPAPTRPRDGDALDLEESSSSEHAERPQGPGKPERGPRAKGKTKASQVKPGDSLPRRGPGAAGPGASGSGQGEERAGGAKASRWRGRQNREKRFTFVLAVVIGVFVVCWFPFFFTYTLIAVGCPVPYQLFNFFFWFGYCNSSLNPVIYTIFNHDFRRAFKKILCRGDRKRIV
Method in brief: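 Rat cortical membranes, radioligand competitive displacement read by filter-based scintillation counting 1.25 hours after dosing. Primary screen in duplicate at 25 uM; actives followed up in concentration series.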

[8] = target: rat Histamine Receptor (H3), Hrh3 (gene 85268) (UniProt Q9QYN8); assay: NVS_GPCR_rH3: NovaScreen (NVS) G Protein-Coupled Receptor Assay for rat Histamine Receptor (H3) (AID 2283303)
Chain of rat Histamine Receptor (H3), Hrh3 (gene 85268) (Q9QYN8 whole entry, looked up): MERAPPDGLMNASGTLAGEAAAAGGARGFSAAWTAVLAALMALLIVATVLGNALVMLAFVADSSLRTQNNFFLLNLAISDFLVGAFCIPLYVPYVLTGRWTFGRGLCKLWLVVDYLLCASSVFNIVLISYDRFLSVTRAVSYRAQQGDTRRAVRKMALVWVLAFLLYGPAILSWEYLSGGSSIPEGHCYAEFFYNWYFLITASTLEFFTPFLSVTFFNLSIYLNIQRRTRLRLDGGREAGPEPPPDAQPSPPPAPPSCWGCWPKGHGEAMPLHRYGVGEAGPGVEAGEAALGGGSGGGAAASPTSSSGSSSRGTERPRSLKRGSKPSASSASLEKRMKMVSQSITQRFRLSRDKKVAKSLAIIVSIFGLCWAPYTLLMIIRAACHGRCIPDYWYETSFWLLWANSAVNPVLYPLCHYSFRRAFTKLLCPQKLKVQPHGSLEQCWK
Method in brief: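 Rat forebrain membranes incubated 1 h with compound; radioligand displacement measured by filter-based scintillation counting. Single-concentration duplicates at 25 µM, then concentration-response up to 50 µM, relative to DMSO.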

[9] = target: Adra2b (gene 24174) (UniProt P19328); assay: NVS_GPCR_rmAdra2B: NovaScreen (NVS) G Protein-Coupled Receptor Assay for hybird cells Adrenergic, Alpha 2B Receptor (Adra2B) (AID 2283306)
Chain of Adra2b (gene 24174) (P19328 whole entry, looked up): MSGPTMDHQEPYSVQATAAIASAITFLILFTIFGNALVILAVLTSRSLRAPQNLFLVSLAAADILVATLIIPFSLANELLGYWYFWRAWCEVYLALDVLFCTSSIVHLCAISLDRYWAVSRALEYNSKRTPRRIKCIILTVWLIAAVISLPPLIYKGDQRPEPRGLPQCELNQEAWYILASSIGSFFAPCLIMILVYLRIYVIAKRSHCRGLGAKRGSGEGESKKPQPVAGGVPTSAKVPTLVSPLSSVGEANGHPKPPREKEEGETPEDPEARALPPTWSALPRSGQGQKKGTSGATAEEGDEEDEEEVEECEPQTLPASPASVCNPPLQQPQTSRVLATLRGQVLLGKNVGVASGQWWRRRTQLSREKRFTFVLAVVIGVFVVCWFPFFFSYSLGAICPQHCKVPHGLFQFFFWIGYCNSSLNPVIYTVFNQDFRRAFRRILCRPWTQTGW
Method in brief: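 Radioligand filter-binding assay on membrane proteins from neuroglioma/blastoma hybrid cells (rodent), 1 h after dosing; scintillation counting, loss of signal vs DMSO. Primary screen in duplicate at 25 uM, actives then run in concentration series.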

[10] = target: rat Opioid Receptor, Non-selective Sodium (Na+) Binding, Oprm1 (gene 25601) (UniProt P33535); assay: NVS_GPCR_rOpiate_NonSelectiveNa: NovaScreen (NVS) G Protein-Coupled Receptor Assay for rat Opioid Receptor, Non-selective Sodium (Na+) Binding (AID 2283311)
Chain of rat Opioid Receptor, Non-selective Sodium (Na+) Binding, Oprm1 (gene 25601) (P33535 whole entry, looked up): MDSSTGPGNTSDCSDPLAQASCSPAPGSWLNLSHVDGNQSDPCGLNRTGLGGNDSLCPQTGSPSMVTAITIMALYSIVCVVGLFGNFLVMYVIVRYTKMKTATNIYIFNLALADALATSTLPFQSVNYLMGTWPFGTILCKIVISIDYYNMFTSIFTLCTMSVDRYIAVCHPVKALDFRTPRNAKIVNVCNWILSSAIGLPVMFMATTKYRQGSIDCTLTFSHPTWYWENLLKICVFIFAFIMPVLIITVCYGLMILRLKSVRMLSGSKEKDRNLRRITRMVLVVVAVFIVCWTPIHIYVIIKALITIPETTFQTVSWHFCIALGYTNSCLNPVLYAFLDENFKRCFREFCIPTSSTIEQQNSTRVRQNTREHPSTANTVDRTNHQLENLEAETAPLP
Method in brief: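 Rat forebrain membranes, radioligand displacement with filter scintillation counting, 1.5 h incubation. Screened in duplicate at 25 µM; hits then run in concentration-response up to 50 µM; loss of binding fitted versus DMSO.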

[11] = target: human Neonicotinoid receptor (NNR), CHRNA2 (gene 1135) (UniProt Q15822); assay: NVS_LGIC_hNNR_NBungSens: NovaScreen (NVS) Ligand-Gated Ion Channel Assay for human Neonicotinoid receptor (NNR) (AID 2283313)
Method in brief: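 Radioligand displacement on human neuroblastoma membranes, 2 h, filter-based scintillation counting. Primary screen in duplicate at 25 uM; chemicals passing threshold (e.g. 30% inhibition) run singleton concentration-response to 50 uM; loss of binding fitted versus DMSO.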

[12] = target: rat Neonicotinoid receptor (NNR), Chrna7 (gene 25302) (UniProt Q05941); assay: NVS_LGIC_rNNR_BungSens: NovaScreen (NVS) Ligand-Gated Ion Channel Assay for rat Neonicotinoid receptor (NNR) (AID 2283315)
Method in brief: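 Radioligand displacement binding on rat cortical membranes, 2.5 h incubation, filtration and scintillation counting. Loss of specific binding fitted relative to DMSO.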

[13] = target: rat Opioid Receptor, Non-selective Binding, Oprm1 (gene 25601) (UniProt P33535); assay: NVS_GPCR_rOpiate_NonSelective: NovaScreen (NVS) G Protein-Coupled Receptor Assay for rat Opioid Receptor, Non-selective Binding (AID 2283318)
Chain of rat Opioid Receptor, Non-selective Binding, Oprm1 (gene 25601) (P33535 whole entry, looked up): as above
Method in brief: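 Rat forebrain membranes, cell-free radioligand binding with filter-based scintillation counting, read 1.5 h after dosing. Primary screen in duplicate at 25 uM; actives retested in concentration series. Loss of signal versus DMSO baseline scored.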

[14] = NVS_IC_rCaDHPRCh_L: NovaScreen (NVS) Ion Channel Assay for rat Calcium Channel, Type L, Dihydropyridine Site (CaDHPRCh_L) (AID 2283320)
Method in brief: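 Radioligand binding to dihydropyridine site on rat cortical membranes, filter-based scintillation counting, 1 h after dosing. Screened in duplicate at 25 uM; actives rerun in concentration-response up to 50 uM. Loss of signal versus DMSO baseline.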

[15] = target: rat Neurokinin-1 Receptor (NK1), Tacr1 (gene 24807) (UniProt P14600); assay: NVS_GPCR_rNK1: NovaScreen (NVS) G Protein-Coupled Receptor Assay for rat Neurokinin-1 Receptor (NK1) (AID 2283309)
Chain of rat Neurokinin-1 Receptor (NK1), Tacr1 (gene 24807) (P14600 whole entry, looked up): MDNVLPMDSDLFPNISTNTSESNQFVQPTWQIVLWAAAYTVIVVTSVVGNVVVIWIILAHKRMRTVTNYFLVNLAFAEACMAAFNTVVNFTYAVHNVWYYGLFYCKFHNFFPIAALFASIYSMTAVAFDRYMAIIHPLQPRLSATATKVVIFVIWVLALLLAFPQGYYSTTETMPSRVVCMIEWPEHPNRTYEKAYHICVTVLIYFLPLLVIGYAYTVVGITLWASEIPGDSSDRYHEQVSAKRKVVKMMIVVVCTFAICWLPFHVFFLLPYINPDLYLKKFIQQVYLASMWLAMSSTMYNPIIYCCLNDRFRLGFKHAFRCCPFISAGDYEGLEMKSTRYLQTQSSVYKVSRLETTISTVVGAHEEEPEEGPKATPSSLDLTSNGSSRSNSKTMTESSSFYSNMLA
Method in brief: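 Rat submaxillary gland membranes; radioligand displacement read by filter-based scintillation counting after 1 h. Primary screen in duplicate at 25 uM; actives retested in concentration series; loss of binding fitted versus DMSO.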

[16] = tested on: NCBI gene 24521; assay: NVS_IC_rKATPCh: NovaScreen (NVS) Ion Channel Assay for rat Potassium Channel, ATP-Sensitive (KATPCh) (AID 2283319)
Method in brief: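 Rat cortical membranes; radioligand binding at ATP-sensitive K channel site, filter-based scintillation counting 2 h after dosing. Single-point duplicate screen at 25 uM, hits rerun in concentration-response up to 50 uM; loss of signal versus DMSO.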

[17] = target: Metabotropic glutamate receptor 1 (Rattus norvegicus) (UniProt P23385); assay: NVS_GPCR_rmMGluR1: NovaScreen (NVS) G Protein-Coupled Receptor Assay for rat Glutamate Metabotropic Receptor 1 (MGluR1) (AID 2283305)
Chain of Metabotropic glutamate receptor 1 (Rattus norvegicus) (P23385 whole entry, looked up): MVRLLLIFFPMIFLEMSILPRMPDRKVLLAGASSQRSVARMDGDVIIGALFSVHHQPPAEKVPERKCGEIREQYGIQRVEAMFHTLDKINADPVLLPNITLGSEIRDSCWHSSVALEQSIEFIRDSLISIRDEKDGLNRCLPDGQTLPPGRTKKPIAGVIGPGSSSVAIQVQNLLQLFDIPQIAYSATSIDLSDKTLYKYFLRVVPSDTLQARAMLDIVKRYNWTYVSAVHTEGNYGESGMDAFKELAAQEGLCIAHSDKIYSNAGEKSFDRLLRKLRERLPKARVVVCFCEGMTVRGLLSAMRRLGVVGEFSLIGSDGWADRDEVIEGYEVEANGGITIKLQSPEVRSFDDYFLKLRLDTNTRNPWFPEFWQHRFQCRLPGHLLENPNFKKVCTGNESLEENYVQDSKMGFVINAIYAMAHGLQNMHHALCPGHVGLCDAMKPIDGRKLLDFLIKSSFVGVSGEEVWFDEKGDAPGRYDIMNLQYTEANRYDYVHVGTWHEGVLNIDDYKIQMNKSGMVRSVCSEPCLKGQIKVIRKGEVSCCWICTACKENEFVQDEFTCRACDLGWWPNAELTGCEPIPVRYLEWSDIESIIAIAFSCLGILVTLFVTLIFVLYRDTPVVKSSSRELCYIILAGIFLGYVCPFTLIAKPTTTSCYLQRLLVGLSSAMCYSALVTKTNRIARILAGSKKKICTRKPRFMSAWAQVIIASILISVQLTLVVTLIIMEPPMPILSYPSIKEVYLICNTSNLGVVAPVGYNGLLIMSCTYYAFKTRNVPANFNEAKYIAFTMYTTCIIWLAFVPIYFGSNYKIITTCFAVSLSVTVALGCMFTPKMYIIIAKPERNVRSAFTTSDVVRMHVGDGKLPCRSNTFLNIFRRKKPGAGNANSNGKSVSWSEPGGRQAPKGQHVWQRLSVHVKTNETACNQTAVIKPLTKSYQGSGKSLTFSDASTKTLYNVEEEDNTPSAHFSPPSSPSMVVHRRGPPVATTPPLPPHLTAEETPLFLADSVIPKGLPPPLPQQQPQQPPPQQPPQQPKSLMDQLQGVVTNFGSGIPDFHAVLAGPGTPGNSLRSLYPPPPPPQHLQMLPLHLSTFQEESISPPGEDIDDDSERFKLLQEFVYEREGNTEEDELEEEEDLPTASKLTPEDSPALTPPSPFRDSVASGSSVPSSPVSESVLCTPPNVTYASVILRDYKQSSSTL
Method in brief: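 Rat cerebellum membrane preparation, radioligand displacement binding read by filter-based scintillation counting 1 hour after dosing. Initial duplicate single-point screen at 25 uM, then concentration-response up to 50 uM; loss of signal versus DMSO baseline scored.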

[18] = target: rat Neurokinin-3 Receptor (NK3), Tacr3 (gene 24808) (UniProt P16177); assay: NVS_GPCR_rNK3: NovaScreen (NVS) G Protein-Coupled Receptor Assay for rat Neurokinin-3 Receptor (NK3) (AID 2283310)
Chain of rat Neurokinin-3 Receptor (NK3), Tacr3 (gene 24808) (P16177 whole entry, looked up): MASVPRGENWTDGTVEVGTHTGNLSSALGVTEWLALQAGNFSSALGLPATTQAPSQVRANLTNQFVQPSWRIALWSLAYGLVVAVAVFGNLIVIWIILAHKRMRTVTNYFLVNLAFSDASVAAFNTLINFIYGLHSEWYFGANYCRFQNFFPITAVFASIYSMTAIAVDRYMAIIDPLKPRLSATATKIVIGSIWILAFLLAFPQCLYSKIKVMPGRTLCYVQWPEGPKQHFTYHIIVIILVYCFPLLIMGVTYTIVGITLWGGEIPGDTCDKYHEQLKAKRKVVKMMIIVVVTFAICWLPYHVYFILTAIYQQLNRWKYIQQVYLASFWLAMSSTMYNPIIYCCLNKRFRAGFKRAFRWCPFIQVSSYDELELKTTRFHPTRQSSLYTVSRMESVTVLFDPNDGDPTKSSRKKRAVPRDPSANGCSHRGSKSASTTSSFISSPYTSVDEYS
Method in brief: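 Rat cortical membranes; radioligand binding with filtration and scintillation counting, 2 h after dosing. Primary screen in duplicate at 25 uM, then concentration-response up to 50 uM; loss of binding signal relative to DMSO.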

[19] = target: rat Corticotropin Releasing Factor Receptor (CRF), Crhr1 (gene 58959) (UniProt P35353); assay: NVS_GPCR_rCRF: NovaScreen (NVS) G Protein-Coupled Receptor Assay for rat Corticotropin Releasing Factor Receptor (CRF) (AID 2283300)
Method in brief: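 Rat cortical membranes used as receptor source in a radioligand competitive displacement binding assay; scintillation read 2 h after dosing. Primary screen run in duplicate at 25 uM; loss of signal versus DMSO baseline indicates binding.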

ClCCOCCCl
outcome [1]: inactive

CS(=O)(=O)NC(=O)c1cc(Oc2ccc(C(F)(F)F)cc2Cl)ccc1[N+](=O)[O-]
AC50 [2]: 1.38 µM (active) | outcome [3]: inactive

C1=Cc2cccc3cccc1c23
AC50 [4]: 1.11 µM (active)

CCOC(=O)[C@]1(c2ccccc2)Oc2ccccc2[C@@H]1N
AC50 [5]: 0.456 µM (active) | AC50 [6]: 2.61 µM (active) | AC50 [7]: 3.76 µM (active) | AC50 [8]: 10.2 µM (active) | AC50 [9]: 1.76 µM (active) | AC50 [10]: 21.3 µM (active) | outcome [11]: inactive | AC50 [12]: 25 µM (active) | AC50 [13]: 7.52 µM (active) | AC50 [14]: 6.77 µM (active)

O=C(O)C1C2CCC(O2)C1C(=O)O (stereo not given)
AC50 [2]: 3.96 µM (active)

CC(C)(C)C(O)(CCc1ccc(Cl)cc1)Cn1cncn1 (stereo not given)
outcome [9]: inactive | AC50 [15]: 12.9 µM (active)

O=Cc1ccco1
outcome [6]: inactive

O=[N+]([O-])c1ccc(Oc2ccc(Cl)cc2Cl)cc1
AC50 [6]: 0.52 µM (active) | outcome [16]: inactive

O=[N+]([O-])C(Br)(CO)CO
AC50 [17]: 40.5 µM (active) | AC50 [10]: 11 µM (active) | AC50 [13]: 16 µM (active)

O=C(N[C@H](c1ccccc1)[C@@H]1CN2CCC1CC2)c1c(Cl)ccc(C(F)(F)F)c1Cl
AC50 [5]: 14.9 µM (active) | AC50 [15]: 37.5 µM (active) | AC50 [18]: 28.9 µM (active) | AC50 [10]: 37.5 µM (active) | AC50 [13]: 9.3 µM (active)

COC(=O)c1ccccc1N
outcome [19]: inactive

COP(=S)(OC)SCN1C(=O)c2ccccc2C1=O
AC50 [13]: 31.8 µM (active)

C[C@]12C=CC3=C4CCC(=O)C=C4CC[C@H]3[C@@H]1CC[C@@H]2O
AC50 [9]: 20.7 µM (active) | AC50 [15]: 25 µM (active)

[Cl-].[Cl-].[Hg+2]
AC50 [5]: 3.96 µM (active) | AC50 [6]: 35.7 µM (active) | AC50 [7]: 6.48 µM (active) | AC50 [1]: 18.4 µM (active) | AC50 [8]: 24.6 µM (active) | AC50 [17]: 14 µM (active) | AC50 [9]: 6.72 µM (active) | AC50 [15]: 14.2 µM (active) | AC50 [18]: 12.9 µM (active) | AC50 [10]: 16.7 µM (active) | AC50 [13]: 13.6 µM (active) | AC50 [16]: 27.6 µM (active) | AC50 [14]: 16.8 µM (active)
